Source: the supplement of paper PMC8975748
Structures can show the parent of a compound that is named as a salt.

These compounds were tested on Saccharomyces cerevisiae BY4741 SeMeCo community (assay: z-score of subpopulation abundance vs DMSO median, subpopulation auxotrophic for HLM; higher = larger share of this subpopulation than in DMSO controls). Conditions: 10 µM; 24 h; SM minimal medium; subpopulation (auxotrophy): HLM.
Experimental: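 Fluorescent four-plasmid SeMeCo (self-establishing metabolically cooperating S. cerevisiae BY4741 community; plasmids pH-mRuby2, pL-mWasabi, pU-eCFP, pM-TagRFP657) was grown 24 h in minimal SM medium with each Selleck FDA-approved drug at 10 µM in 384-well plates. Cells were fixed and imaged by high-content confocal microscopy. For each auxotrophic subpopulation (and the prototroph), a z-score gives the deviation from the DMSO vehicle-control population median.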

Row | Compound | z-score of subpopulation abundance
1 | CCCN[C@H]1CCc2nc(N)sc2C1 [Pramipexole 2HCl Monohydrate] | -0.59
2 | Fc1ccc([C@@H]2CCNC[C@H]2COc2ccc3c(c2)OCO3)cc1 [Paroxetine HCl] | 0.16
3 | O=c1[nH]c(=O)n([C@H]2C[C@H](O)[C@@H](CO)O2)cc1I [Idoxuridine] | -0.75
4 | CC(=O)[O-].[K+] [Potassium acetate] | -0.9
5 | CO/N=C(\C(=O)N[C@@H]1C(=O)N2C(C(=O)[O-])=C(C[N+]3(C)CCCC3)CS[C@H]12)c1csc(N)n1 [Cefepime Dihydrochloride Monohydrate] | 0.34
6 | O=C(Cn1cnnn1)N[C@@H]1C(=O)N2C(C(=O)O)=C(CSc3nncs3)CS[C@H]12 [Ceftezole] | -0.2
7 | CN1CCCN=C1/C=C/c1cccc(O)c1 [Oxantel Pamoate] | -0.2
8 | O=C(Nc1cccc(C2=NCCN2)c1)Nc1cccc(C2=NCCN2)c1 [Imidocarb dipropionate] | -0.49
9 | Clc1ccc(CSC(Cn2ccnc2)c2ccc(Cl)cc2Cl)cc1 (stereo not given) [Sulconazole Nitrate] | 24.7
10 | CC1=C(CC(=O)O)c2cc(F)ccc2/C1=C\c1ccc([S+](C)[O-])cc1 (stereo not given) [Sulindac] | -0.2
11 | CC(C)COc1ccc(CNC(=O)N(Cc2ccc(F)cc2)C2CCN(C)CC2)cc1 [Pimavanserin] | 0.27
12 | COC(=O)C1=C(C)NC(C)=C(C(=O)OC(C)(C)CN(C)CCC(c2ccccc2)c2ccccc2)C1c1cccc([N+](=O)[O-])c1 (stereo not given) [Lercanidipine hydrochloride] | 0.74
13 | C[C@]12CC[C@@H]3c4ccc(O)cc4CC[C@H]3[C@@H]1CCC2=O [Estrone] | -0.39
14 | COC(=O)C1=C(C)NC(C)=C(C(=O)OCCN2CCN(C(c3ccccc3)c3ccccc3)CC2)C1c1cccc([N+](=O)[O-])c1 (stereo not given) [Manidipine 2HCl] | 1.42
15 | CO/N=C(/C(=O)N[C@@H]1C(=O)N2C(C(=O)OCOC(=O)C(C)(C)C)=C(C)CS[C@H]12)c1csc(N)n1 [Cefetamet pivoxil hydrochloride] | 1.15
16 | CCCCCCCCCCCC(=O)O [Lauric Acid] | -1.21
17 | O=C1c2cccc3c2[C@H](CCC3)CN1[C@@H]1CN2CCC1CC2 [Palonosetron HCl] | -0.58
18 | C[C@](N)(Cc1ccc(O)c(O)c1)C(=O)O [Methyldopa] | -0.36
19 | COC(=O)C1=C(C)NC(C)=C(C(=O)OC)C1c1ccccc1[N+](=O)[O-] [Nifedipine] | 0.5
20 | NC(=O)C(c1ccccc1)(c1ccccc1)[C@@H]1CCN(CCc2ccc3c(c2)CCO3)C1 [Darifenacin HBr] | -0.63

Row | Compound | z-score of subpopulation abundance
21 | CC(C)Cc1ccc(C(C)C(=O)O)cc1 (stereo not given) [Ibuprofen] | 0.37
22 | CC[C@H]1OC(=O)[C@H](C)[C@@H](O[C@H]2C[C@@](C)(OC)[C@@H](O)[C@H](C)O2)[C@H](C)[C@@H](O[C@@H]2O[C@H](C)C[C@H](N(C)C)[C@H]2O)[C@](C)(O)C[C@@H](C)CN[C@H](C)[C@@H](O)[C@]1(C)O [Azathramycin] | -0.79
23 | COc1ccc(C(=O)NCc2ccc(OCCN(C)C)cc2)cc1OC [Itopride hydrochloride] | 0.04
24 | CC[N+](CC)(CC)CCOc1cccc(OCC[N+](CC)(CC)CC)c1OCC[N+](CC)(CC)CC [Gallamine Triethiodide] | -0.27
25 | CC[N+](CC)(CC)CC [Tetraethylammonium bromide] | -0.06
26 | CC(C)NNC(=O)c1ccncc1 [Iproniazid] | -0.85
27 | C[C@@H]1C/C=C/C=C/C=C/C=C/[C@H](O[C@@H]2O[C@H](C)[C@@H](O)[C@H](N)[C@@H]2O)C[C@@H]2O[C@](O)(C[C@@H](O)C[C@H]3O[C@@H]3/C=C/C(=O)O1)C[C@H](O)[C@H]2C(=O)O [Natamycin] | 38.1
28 | CCCc1nn(C)c2c(=O)[nH]c(-c3cc(S(=O)(=O)N4CCN(C)CC4)ccc3OCC)nc12 [Sildenafil Citrate] | -0.32
29 | O=C(O)c1ccccc1O [Salicylic acid] | -1.09
30 | CCCC1CC(C(=O)NC(C(C)Cl)C2OC(SC)C(O)C(O)C2O)N(C)C1 (stereo not given) [Clindamycin alcoholate] | 0.08
31 | N#Cc1ccc2[nH]cc(CCCCN3CCN(c4ccc5oc(C(N)=O)cc5c4)CC3)c2c1 [Vilazodone HCl] | -0.45
32 | CCCCOc1ccc(C(=O)CCN2CCCCC2)cc1 [Dyclonine HCl] | -0.52
33 | Cc1c(OCC(F)(F)F)ccnc1C[S@@+]([O-])c1nc2ccccc2[nH]1 [Dexlansoprazole] | -0.96
34 | Cc1ccc(Nc2c(F)cccc2Cl)c(CC(=O)O)c1 [Lumiracoxib] | 3.33
35 | Cc1cc(O)cc(C)c1Cl [Chloroxylenol] | 0.76
36 | C[C@@H](O)[C@H]1C(=O)N2C(C(=O)O)=C(S[C@@H]3CN[C@H](C(=O)N(C)C)C3)[C@H](C)[C@H]12 [Meropenem Trihydrate] | 0.4
37 | O=C(CCCN1CC=C(n2c(=O)[nH]c3ccccc32)CC1)c1ccc(F)cc1 [Droperidol] | 0.63
38 | C[C@@H](O)[C@H]1C(=O)N2C(C(=O)OCOC(=O)C(C)(C)C)=C(SC3CN(C4=NCCS4)C3)[C@H](C)[C@H]12 [Tebipenem Pivoxil] | -0.55
39 | COCCCN1CCC(NC(=O)c2cc(Cl)c(N)c3c2OCC3)CC1 [Prucalopride Succinate] | 1.1
40 | Nc1ccc(S(=O)(=O)Nc2ncccn2)cc1 [Sodium sulfadiazine] | -0.23
